Bioassay records as filed in PubChem BioAssay.
NS1 function inh: influenza NS1 inhibition. Potency, µM (doses to about 46.1 µM). AID 2326. actives 0.4% (n = 270,000); also: actives are rising curves; nearly all actives have a fitted effect of over 50% in size
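S. cerevisiae expressing influenza A NS1, grown in glucose, washed, then diluted 1:100 into pH 6.0 -URA galactose medium with 23 nl compound. Growth recovery read as OD600; NS1-free strain serves as control.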
Pf growth 96h: P. falciparum growth inhibition at 96 hour, primary screen for plastid delayed-death inhibitors; Potency, µM (highest dose often 28.7 µM), most hits filed as inhibitors; AID 504834; P. falciparum luciferase reporter growth, 96 h; actives 6.9% (n = 320,000); active = well fitted inhibition curve with a large enough effect; inconclusive = small, poorly fitted or top-dose-only effect, or another doubt; inactive = no such curve, though single readings can be large or run the other way
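Parasite growth measured via integrated firefly luciferase reporter in P. falciparum. Infected erythrocytes at 2% hematocrit, 0.05% parasitemia final were treated 96 hours at 37 C under 5% CO2, and luminescence was read.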
Shiga inhibitor: blocks Shiga toxin action in Vero cells. Vero cells, Shiga toxin protein synthesis inhibition reporter. inhibition, % at 38.7 µM. actives 9.2% (n = 290,000). AID 2315; in the data active = inhibition mostly above about 28%, no sharp cut-off; inactive = mostly below about 43%
SARS PLpro yeast: blocks SARS-CoV papain-like protease in a yeast assay. S. cerevisiae expressing SARS-CoV PLpro, growth rescue. Potency, µM (series often up to 32.9 µM), usual class: activators. actives 0.19% (n = 330,000); also: nearly all actives have a fitted effect of over 55% in size
Pf growth 48h: inhibits P. falciparum growth in the first generation, 48 h. AID 504832. P. falciparum luciferase growth in erythrocytes, 48 h. Potency, µM (highest dose often 28.7 µM), hits mostly inhibitors. actives 5.9% (n = 310,000); active = well fitted inhibition curve with a large enough effect; inconclusive = small, poorly fitted or top-dose-only effect, or another doubt; inactive = no such curve, though single readings can be large or run the other way
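In quantitative HTS format, infected erythrocytes bearing luciferase-reporter parasites were treated for a single generation at 37 C. Luminescence after adding detection reagent served as the growth measure.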
CHX counter: affects cycloheximide protein synthesis inhibition readout, counter-screen | max response, % | actives 12% (n = 300,000) | cell reporter, cycloheximide protein synthesis inhibition counterscreen | AID 2314; in the data active = max response mostly above about 13%, no sharp cut-off; inactive = mostly below about 14%; also: read at 38.3 µM for the half of the compounds with a filed dose
Large screens that a line does not name were inactive. This is a sample that favours compounds with a hit; in the whole collection about 21% have one here. Unless noted, calls follow the shape of the full dose curve.

CCCCc1ccc(C2C3=C(CC(C)(C)CC3=O)NC3=C2C(=O)c2ccccc23)cc1 (stereo not drawn)	NS1 function inh inconclusive, Pf growth 96h inconclusive, Pf growth 48h 13µM
CC(C)(C)NC(=O)CN(Cc1ccc2c(c1)OCO2)C(=O)CNC(=O)c1cccs1	none
Cc1cccc(C(=O)Nc2cccc(Br)c2)c1[N+](=O)[O-]	CHX counter 9.3
CC(C)(C)OC(=O)C[C@H]1C/C=C\C[C@H](CC(=O)N[C@H](CO)Cc2ccccc2)C(=O)N[C@H](Cc2ccccc2)COC1=O	none (no result: NS1 function inh, Pf growth 96h, Shiga inhibitor, Pf growth 48h, CHX counter)
CC(=O)OCC1(C)CN(c2ccccc2)NC1=O (stereo not drawn)	none (no result: NS1 function inh)
Cc1ccc(CN/C=C/C(=O)c2ccc(Br)cc2)cc1	Shiga inhibitor 60, CHX counter 37
CCOc1ccc(N(CC(=O)N2CCCC2)S(=O)(=O)c2ccc(F)cc2)cc1	SARS PLpro yeast inconclusive
Cc1c(-n2c(SCC(N)=O)nc3ccccc3c2=O)c(=O)n(-c2ccccc2)n1C	none (no result: NS1 function inh)
Clc1ccc(-n2nnc(-c3nccs3)n2)cc1Cl	Shiga inhibitor 73.7, CHX counter 28.5
CCOC(=O)c1c(SCC(=O)Nc2nccs2)nc(C)c(C)c1C	Pf growth 96h inconclusive, Shiga inhibitor 36.3, CHX counter 26.2
CCC(C)Sc1ccc([C@H]2N[C@@](Cc3ccccc3)(C(=O)OC)[C@H]3C(=O)N(CC)C(=O)[C@@H]23)cc1 (stereo partly drawn)	Pf growth 96h 1.7µM, Pf growth 48h 3.3µM (no result: NS1 function inh, Shiga inhibitor, CHX counter)
Cc1cc(C(=O)COc2ccccc2C(N)=O)c(C)n1CC1CCCO1 (stereo not drawn)	CHX counter 25.7
O=C(CSc1nnc(NC(=O)c2ccccc2)s1)NCc1ccco1	Shiga inhibitor 40.7, CHX counter 40.2
Cc1cccc(N(C)S(=O)(=O)c2c(C)noc2C)c1	Pf growth 96h 9.3µM
Cc1ccc(-c2csc3ncnc(N4CCN(c5ccccc5O)CC4)c23)cc1	Pf growth 96h 10.4µM, Pf growth 48h 9.28µM
O=C(Nc1ccc(-c2nc3cccnc3s2)cc1)c1cccnc1Cl	Shiga inhibitor 57.5, CHX counter 66.4
COc1ccc(OC)c(N/C(C)=C/C(=O)c2ccc(Br)cc2)c1	Pf growth 96h inconclusive
COc1ccc(-c2csc(NC(=O)C3=COCCO3)n2)cc1OC	none (no result: NS1 function inh, Shiga inhibitor, CHX counter)
Cc1c(OCc2ccccc2)c(=O)ccn1Cc1ccc(F)cc1	Pf growth 96h 2.33µM, Pf growth 48h inconclusive (no result: NS1 function inh)
CC(=O)c1ccc(OC(=O)c2ccc(-n3nc(C)cc3C)cc2)cc1	none
COc1ccccc1OCC(=O)Nc1nnc(C2CCCC2)s1	CHX counter 14.9
O=C(NNC1=Nc2cccc3cccc1c23)c1ccc(Br)cc1	Pf growth 48h 11.7µM
CCOCCCNC(=O)C1CCN(S(=O)(=O)c2cc(Br)cc3c2N(C(=O)CC)CC3)CC1	Pf growth 96h inconclusive, Pf growth 48h inconclusive
CC(C)CCN1CC(C(=O)NCCC2=CCCCC2)CC1=O (stereo not drawn)	Shiga inhibitor 66, CHX counter 21
Cc1ccc(-c2ccccc2)n1-c1ccc(C(=O)O)cc1	CHX counter 15
Cc1c(O)ccc2c(CC(=O)N[C@@H](Cc3c[nH]c4ccccc34)C(=O)O)cc(=O)oc12	none
CS(=O)(=O)Nc1ccccc1C(=O)OCC(=O)N1CCC(c2ccccc2)=N1	none (no result: NS1 function inh, Shiga inhibitor, CHX counter)
O=S(=O)(c1ccc(Br)cc1)N1CCCC1c1nc2ccccc2s1 (stereo not drawn)	Pf growth 96h inconclusive, Pf growth 48h 10.4µM
COc1ccc2nc(NCc3cccnc3)sc2c1	Pf growth 96h inconclusive, Shiga inhibitor 49.3, CHX counter 21.9
COc1ccc(OC)c(NC(=O)NCCCCc2ccccc2)c1	Pf growth 96h inconclusive, Pf growth 48h inconclusive
CC(C)N(CCCNC(=O)c1nn(C)c2c1CS(=O)(=O)c1ccccc1-2)Cc1ccccc1	none
CC(Oc1ccc(Br)cc1)C(=O)Nc1cc(Cl)ccc1N1CCN(C)CC1 (stereo not drawn)	Pf growth 96h 11.7µM, Pf growth 48h 11.7µM (no result: NS1 function inh, Shiga inhibitor, CHX counter)
CCOC(=O)n1n[n+]([O-])c2ccccc21	none
C=CCN(c1ccc(C(=O)NCCCn2ccnc2)cc1)S(C)(=O)=O	Pf growth 96h 9.3µM
Nc1ncnc2c1c(-c1ccc(Oc3ccccc3)cc1)cn2C1CCCC1	NS1 function inh inconclusive, Pf growth 96h 5.22µM, Pf growth 48h 8.28µM (no result: Shiga inhibitor, SARS PLpro yeast, CHX counter)
CCC(CO)Nc1ncnc2c1cnn2-c1ccc(Cl)cc1 (stereo not drawn)	CHX counter 40 (no result: Pf growth 48h)
CN[C@@H]1[C@H](O[C@@H]2O[C@H](C)[C@@](O)(CO)[C@H]2O[C@H]2[C@H](O)[C@H](O)[C@H](N=C(N)N)[C@@H](O)[C@@H]2N=C(N)N)O[C@@H](CO)[C@H](O)[C@H]1O	none (no result: NS1 function inh, Pf growth 96h, SARS PLpro yeast, Pf growth 48h)
CCOC(=O)c1sc(NC(=S)NC(=O)C2CC2)cc1C	Pf growth 96h inconclusive, Pf growth 48h inconclusive
CC(=O)NS(=O)(=O)c1ccc2sc(C)nc2c1	none
C=CCOC(=O)/C(=C\c1ccccc1)NC(=O)c1ccc(C)cc1	Shiga inhibitor 99.9, CHX counter 36.2
Oc1ccc(-c2n[nH]c(=S)n2-c2ccc3c(c2)OCCO3)cc1	Pf growth 96h inconclusive, Shiga inhibitor 58.9, CHX counter 36.8
Cc1nnc(SCC(=O)NC2CCCCCC2)n1N	Pf growth 48h inconclusive (no result: NS1 function inh, Shiga inhibitor, CHX counter)
Nc1nc(NCCOCCO)nc(NCC2CCCO2)c1[N+](=O)[O-] (stereo not drawn)	none
CC1CCCCN1C(=O)COC(=O)CNC(=O)c1ccc(Cl)cc1Cl (stereo not drawn)	none (no result: NS1 function inh, Shiga inhibitor, CHX counter)
O=C(COC(=O)C1=COCCO1)Nc1cc(Cl)c(Cl)cc1Cl	none (no result: NS1 function inh, Pf growth 96h, Shiga inhibitor, Pf growth 48h, CHX counter)
CC(=O)NNc1ncnc2c1cnn2-c1ccc(C)cc1	Pf growth 96h inconclusive, Shiga inhibitor 86, CHX counter 37 (no result: NS1 function inh)
O=[N+]([O-])c1ccc(C2Nc3cccc4cccc(c34)N2)cc1	Pf growth 96h 13µM
CC(=O)Nc1ccc2nc(-c3ccncc3)[nH]c2c1	none (no result: Pf growth 48h)
CN(Cc1ccccc1)c1nc2c(c(=O)[nH]c(=O)n2C)n1CCCc1ccccc1	Pf growth 48h inconclusive, CHX counter 27.5
COc1ccccc1C(=O)Nc1ccnn1C1CCN(Cc2ncc[nH]2)CC1	Pf growth 96h inconclusive
COc1ccc(C2c3ccc(O)cc3Oc3ncn(Cc4ccccc4)c(=N)c32)cc1OC (stereo not drawn)	Pf growth 96h inconclusive, Pf growth 48h 12µM
CCC(C)Sc1ccc([C@H]2N[C@@](CC(C)C)(C(=O)OC)[C@H]3C(=O)N(C)C(=O)[C@@H]23)cc1 (stereo partly drawn)	Pf growth 96h inconclusive, Pf growth 48h inconclusive (no result: NS1 function inh, Shiga inhibitor, CHX counter)
COc1ccc(Cc2noc(CN(C)CCN3CCc4ccccc4C3)n2)cc1OC	Pf growth 96h 7.4µM
Cc1ccccc1-c1nc2cc(Cl)ccc2c(=O)o1	none
CCOc1cc(CNCCCN2CCOCC2)cc(Br)c1OCC(=O)Nc1cccc(C(F)(F)F)c1	Pf growth 96h 0.66µM, Pf growth 48h 1.2µM
CCn1c(C)nc2cc(C(=O)OCCC(F)(F)F)ccc21	Shiga inhibitor 86.4, CHX counter 29.1
